Bioassay records: PubChem, The Scripps Research Institute Molecular Screening Center
Sampled rows, rich in hits. Any-hit rate of the full collection: about 3.5%.
FBW7 activator: activators of human E3 ligase FBW7; AlphaScreen FBW7–phospho-cyclin E peptide binding, activator screen; normalized activity (activation), % at 26.1 µM; hit rate 0.13% among 650,000; Q969H0; in the data active = normalized activity above about 1.9%;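 note: purified mutant Fbw7 with reduced substrate affinity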
Target sequence (Q969H0 whole entry, looked up): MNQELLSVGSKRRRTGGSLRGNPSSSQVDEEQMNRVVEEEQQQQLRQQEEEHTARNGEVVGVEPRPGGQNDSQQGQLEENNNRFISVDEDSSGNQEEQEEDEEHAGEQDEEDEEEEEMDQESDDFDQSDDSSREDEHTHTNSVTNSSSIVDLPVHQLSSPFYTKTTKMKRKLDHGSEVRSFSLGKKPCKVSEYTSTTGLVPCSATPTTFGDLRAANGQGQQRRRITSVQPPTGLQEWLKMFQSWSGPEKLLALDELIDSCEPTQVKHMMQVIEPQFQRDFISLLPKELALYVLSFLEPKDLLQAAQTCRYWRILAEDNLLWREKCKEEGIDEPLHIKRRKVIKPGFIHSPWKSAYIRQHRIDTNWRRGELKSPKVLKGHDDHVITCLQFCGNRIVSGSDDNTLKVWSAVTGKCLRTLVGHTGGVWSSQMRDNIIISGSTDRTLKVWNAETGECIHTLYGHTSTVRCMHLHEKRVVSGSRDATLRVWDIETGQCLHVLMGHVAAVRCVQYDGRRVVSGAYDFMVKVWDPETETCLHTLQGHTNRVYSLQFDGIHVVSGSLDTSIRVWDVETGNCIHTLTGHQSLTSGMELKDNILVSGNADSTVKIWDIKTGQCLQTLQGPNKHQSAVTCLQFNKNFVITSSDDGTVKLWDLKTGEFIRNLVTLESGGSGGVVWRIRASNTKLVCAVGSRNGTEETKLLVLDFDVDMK
MITF primary: human MITF inhibition, primary screen; hit rate 0.91% among 650,000; AID 1259374; O75030; AlphaScreen MITF homodimerization, bead proximity signal; inhibition, % at 2.6 µM; in the data active = inhibition above about 50%
TEAD-YAP inh: TEAD-YAP interaction inhibition. HEK-TIYL cells, TEAD-Gal4/YAP UAS-luciferase luminescence. inhibition, % at 9.12 µM. hit rate 1.4% among 640,000; in the data active = inhibition above about 32%
GPR151 ag: human GPR151 activation; Q8TDV0; PathHunter beta-arrestin GPR151 cells, luminescence; activation, % at 11.2 µM; hit rate 1% among 650,000; AID 1508602; in the data active = activation above about 4.9%
MITF confirm: confirmation of human MITF inhibitors; shares compounds with MITF primary; AlphaScreen MITF homodimerization, biotin/His-MITF beads; inhibition, % at 2.6 µM; hit rate 16% among 4,700; AID 1259372;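 active = inhibition above a cutoff derived from the DMSO control wells, cut at about 28% in these data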;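 note: inhibitors lower the bead chemiluminescence by keeping MITF from dimerizing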
AlphaScreen intf2: AlphaScreen optical interference, counter-screen; inhibition, % at 2.6 µM; AID 1259376; shares compounds with MITF primary; LysRS AlphaScreen counterscreen, signal interference, triplicate; hit rate 7.6% among 4,700;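 active = inhibition above a cutoff derived from the DMSO control wells, cut at about 30% in these data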
Large screens that a line does not name were inactive (follow-up assays come after a bar, where shown).

Cc1ccc(OCCCCN2CC(C)OC(C)C2)c([N+](=O)[O-])c1 (stereo unspecified)	MITF primary 63 | MITF confirm inactive | AlphaScreen intf2 inactive
COC(=O)c1c(NC(=O)CCCOc2ccc(C(C)(C)C)cc2)sc2c1CCC2	none
CC(C)(C)c1ccc(S(=O)(=O)N/N=C/c2ccccc2[N+](=O)[O-])cc1	none
CC(=O)Nc1ccc(NC(=S)NC(=O)c2cccc(Cl)c2)cc1	none
COc1cc(CNC2CCCCC2)cc(OC)c1	MITF primary 52 | MITF confirm inactive | AlphaScreen intf2 inactive
Cc1ccc(S(=O)(=O)N2CCN(Cc3ccccc3[N+](=O)[O-])CC2)cc1	MITF primary 77.5 | MITF confirm inactive | AlphaScreen intf2 inactive
COc1cc(OC)c(C2C(C#N)=C(N)N(N(C)C)C3=C2C(=O)CCC3)cc1OC (stereo unspecified)	none
Cc1ccc(CN(Cc2cccnc2)C(=S)Nc2c(C)cc(C)cc2C)cc1	none
O=C(c1ccccc1F)N(Cc1ccccc1)c1ccccn1	MITF primary 71 | MITF confirm inactive | AlphaScreen intf2 inactive
CN1CCN(C2=CC(=[N+]3CCCCC3)CC(C)(C)C2)CC1	none
Cc1cccc(CN2CCN(Cc3ccccc3C(F)(F)F)CC2)c1	MITF primary 76 | MITF confirm inactive | AlphaScreen intf2 inactive
CCC(=O)c1ccccc1OCCCN1CCN(Cc2ccccc2)CC1	MITF primary 56 | MITF confirm inactive | AlphaScreen intf2 inactive
N#CCCN(CCC#N)C(=O)Cc1ccc(Br)cc1	none
Cc1cc2ccccc2c(=O)n1CC(=O)N(C)Cc1ccccc1	none
CC(=O)N1CN(Cc2cccnc2)Cc2c1sc1c2CCCC1	none
COc1cc(-c2cnc3c(Nc4ccc5[nH]ccc5c4)nccn23)cc(OC)c1OC	none
CC1(NCC(O)COc2ccccc2)CCS(=O)(=O)C1 (stereo unspecified)	MITF primary 65 | MITF confirm inactive | AlphaScreen intf2 inactive
C=CCC1(NCc2ccco2)CCN(C)CC1	MITF primary 63 | MITF confirm inactive | AlphaScreen intf2 inactive
O=C(O)c1cccc(NC(=S)N/N=C/c2ccccn2)c1	MITF primary 95, TEAD-YAP inh 34 | MITF confirm inactive | AlphaScreen intf2 inactive
COc1cc(OC)c(OC)cc1CN1CCN(Cc2ccc(OC)c(OC)c2OC)CC1	MITF primary 59 | MITF confirm inactive | AlphaScreen intf2 inactive
CCCS(=O)(=O)N1CCN(Cc2ccncc2)CC1	MITF primary 62.3 | MITF confirm inactive | AlphaScreen intf2 inactive
CC(C)Sc1ccc(-c2ccccc2C=O)cn1	MITF primary 114 | MITF confirm inactive | AlphaScreen intf2 inactive
CCC1CCCCN1c1ncnc(N)c1[N+](=O)[O-] (stereo unspecified)	none
CCCCN(C)c1nnc(NC(=O)Nc2ccccc2OC)s1	none
CCOC(=O)C1CCN(C(=O)c2ccccc2OC(C)=O)CC1	none
Cn1c(CN2CCN(C(=O)CN3C(=O)CCC3=O)CC2)nc2ccccc21	MITF primary 53.9 | MITF confirm inactive | AlphaScreen intf2 inactive
COc1ccc(S(=O)(=O)N(CCc2ccccc2)CC(=O)NC(C)(C)C)cc1	none
CC(O)CNCCCOc1ccc(Cl)cc1C(C)(C)C (stereo unspecified)	MITF primary 52.4 | MITF confirm inactive | AlphaScreen intf2 57.2
Cc1cc(Cl)c(OCCCN2CCN(C)CC2)c(Br)c1	MITF primary 65 | MITF confirm inactive | AlphaScreen intf2 inactive
O=C(NC1CCN(C(=O)CN2CCOCC2)CC1)c1ccccc1F	MITF primary 69 | MITF confirm inactive | AlphaScreen intf2 inactive
COc1cccc(-c2cc(C(=O)N3CCOCC3)c3ccccc3n2)c1	none
CN(C)c1cccc(Nc2nc(N)c3ncn(-c4ccsc4)c3n2)c1	none
CCCCC(=O)N(c1nnc(-c2cccnc2)s1)C1CCCC1	none
O=S(=O)(Nc1cccc2cccnc12)c1ccccc1O	MITF primary 60, TEAD-YAP inh 72 | MITF confirm 87 | AlphaScreen intf2 101
Cc1ccc(NC(=S)NCNC(=O)c2ccccc2)cc1	none
O=C(NCCc1ccccc1)C1CCN(Cc2cccnc2)CC1	MITF primary 50.7 | MITF confirm inactive | AlphaScreen intf2 inactive
Fc1ccc(CN2CCC(N3CCN(c4ccccc4)CC3)CC2)cc1	MITF primary 53 | MITF confirm inactive | AlphaScreen intf2 inactive
Cc1ccc(OCC(=O)N2CC3(C)CC2CC(C)(C)C3)c([N+](=O)[O-])n1 (stereo unspecified)	MITF primary 51 | MITF confirm inactive | AlphaScreen intf2 inactive
Cc1cc(Cl)c(OCCN2CCN(C)CC2)c(Br)c1	MITF primary 55 | MITF confirm inactive | AlphaScreen intf2 inactive
O=C(Nc1cccc(-n2cccn2)c1)C1CCCN(Cc2cccc3c2OCO3)C1 (stereo unspecified)	none
O=C(Cc1cccs1)NCCCN1CCOCC1	MITF primary 102 | MITF confirm inactive | AlphaScreen intf2 inactive
CCN1CCN(CCCOc2ccc(Cl)cc2Br)CC1	MITF primary 68.1 | MITF confirm inactive | AlphaScreen intf2 inactive
CN1CCN(CCOc2ccc(Cl)c(Cl)c2)CC1	MITF primary 69 | MITF confirm inactive | AlphaScreen intf2 inactive
COc1cc(CN2CCOCC2)ccc1OCc1ccccc1	none
CCc1ccc(NC(=O)CSC2=C(C#N)C(c3cccs3)C(C(=O)Nc3ccccc3)=C(C)N2)cc1 (stereo unspecified)	MITF primary 57.0 | MITF confirm inactive | AlphaScreen intf2 inactive
COc1ccc(C(=O)OCC(=O)NC(=O)NC2CCCC2)c(O)c1	none
O=C(Nc1nc(-c2cccc3ccccc23)cs1)c1cc([N+](=O)[O-])ccc1Cl	TEAD-YAP inh 44
COc1ccc(/C=C/C(=O)Nc2sc3c(c2C(N)=O)CCCCC3)cc1	none
COc1ccccc1NC(=O)CN1CCN(Cc2nc3ccccc3n2C)CC1	MITF primary 67.2 | MITF confirm inactive | AlphaScreen intf2 inactive
O=C1C(Cl)=C(Cl)C(=O)N1c1ccc(I)cc1	none
O=C(Cc1cccc(F)c1)N1CCC(O)(c2ccccn2)CC1	none
CCN1CCN(CCCOc2ccc(C)cc2Br)CC1	MITF primary 63 | MITF confirm inactive | AlphaScreen intf2 inactive
COC(=O)c1ccc(Nc2nccc(-c3ccccc3)n2)cc1	none
COc1cccc(NS(=O)(=O)c2ccc(OC)c(Cl)c2Cl)c1	none
CCN1CCN(CC(=O)Nc2nnc(C)s2)CC1	MITF primary 74 | MITF confirm inactive | AlphaScreen intf2 inactive
O=C(Nc1ccccc1Cl)c1ccc([N+](=O)[O-])cc1Cl	none
CCSCCOC(=O)C1=C(C)NC2=C(C(=O)CC(c3cccs3)C2)C1c1ccc(F)cc1 (stereo unspecified)	none
CCCn1c(=O)c2ccccc2n2c(SCC(N)=O)nnc12	none
CCc1ccc(/C=N/NC(=O)c2ccccn2)cc1	none
NNC(=O)/C(=C\c1ccccc1)NC(=O)c1ccccc1	none
O=C(CN1CCN(Cc2nc(-c3cccs3)cs2)CC1)N1CCc2ccccc21	MITF primary 58 | MITF confirm inactive | AlphaScreen intf2 inactive
C#CCNCC(O)COc1ccc(OCC)cc1 (stereo unspecified)	MITF primary 66.4 | MITF confirm inactive | AlphaScreen intf2 inactive
CCC(=O)C1=C(c2ccc(F)cc2)N(C(=O)CC)n2c(CC)nnc2S1	none
